Many of the other results were omitted from the sample, so hits are more common in it than they were.
Caspase-7 inhib: allosteric or competitive inhibitors of human caspase-7 | AID 889 | Potency, µM (series often up to 57.5 µM), for the others: at the highest dose activity change, negative = inhibition, actives largely listed as inhibitors | recombinant caspase-7, Ac-DEVD-AFC fluorescence rate | 75,000 compounds, 0.02% hits; active means well fitted inhibition curve with a large enough effect in the main read-out, with a control signal flat, not every such curve was filed as active; inconclusive means small, poorly fitted or top-dose-only effect, or a change in a side signal; further: % of control where 0% means no effect
Target sequence (P55210 24-198 limits assumed): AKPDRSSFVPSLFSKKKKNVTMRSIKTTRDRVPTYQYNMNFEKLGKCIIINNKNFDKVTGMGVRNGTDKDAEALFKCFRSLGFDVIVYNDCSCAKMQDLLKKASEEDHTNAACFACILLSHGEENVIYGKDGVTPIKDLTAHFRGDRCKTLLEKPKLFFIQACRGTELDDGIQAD
Target sequence (P55210 207-303 limits assumed): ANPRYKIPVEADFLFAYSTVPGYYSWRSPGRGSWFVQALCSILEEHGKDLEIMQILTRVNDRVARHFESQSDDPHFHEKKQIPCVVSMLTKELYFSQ
Caspase-1 inhib: blocks human caspase-1 allosterically or competitively; Potency, µM (doses to about 57.5 µM), for inactives: at the highest dose activity change, negative = inhibition, most hits filed as inhibitors; AID 900; Caspase-1 enzyme, Ac-WEHD-AFC fluorogenic rate; 75,000 compounds, 0.03% hits; P29466; active means well fitted inhibition curve with a large enough effect; inconclusive means small, poorly fitted or top-dose-only effect;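 further: plate controls were vehicle for no effect and no substrate for full effect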
Target sequence (P29466 120-297 limits assumed): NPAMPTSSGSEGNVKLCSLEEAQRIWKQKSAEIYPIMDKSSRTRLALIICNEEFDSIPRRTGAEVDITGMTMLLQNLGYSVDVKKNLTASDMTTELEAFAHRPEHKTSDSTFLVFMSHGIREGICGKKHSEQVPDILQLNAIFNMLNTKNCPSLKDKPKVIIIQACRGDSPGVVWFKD
Target sequence (P29466 317-404 limits assumed): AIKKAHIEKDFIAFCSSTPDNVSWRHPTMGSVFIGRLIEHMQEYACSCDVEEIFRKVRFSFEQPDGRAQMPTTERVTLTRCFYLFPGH
GBA mod: alters purified human glucocerebrosidase activity | P04062 | purified enzyme, resorufin glucoside fluorescence (screen aimed at inhibitors), 20 min | Potency, µM | 48,000 compounds, 1.1% hits; in the data active means potency below about 15 µM; inconclusive means mostly about 16 µM to 33 µM;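 further: the screen sought inhibitors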
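Wild-type enzyme at 0.2 nM final in 50mM citric acid/KH2PO4, 10mM sodium taurocholate, 0.01% tween-20, pH 5.9, with resorufin beta-D-glucopyranoside at 30 uM final. Compounds titrated, 20 min at RT, red fluorescence read; AC50 from titration.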
* marks the source's active call; other numbers are inactive results; i = inactive; ? = inconclusive; . = no result given; [ ] = remark or other dose. Potency means the concentration at half of the fitted maximal effect.

SMILES | Caspase-7 inhib | Caspase-1 inhib | GBA mod
COc1ccc(CC(=O)Nc2cccc(-c3nnc(-c4cccc(C)c4)o3)c2)cc1OC | -2% | -3% | 11*
Cc1nn(-c2ccccc2)c(Cl)c1C1C(C#N)=C(N)OC2=C1C(=O)CCC2 (stereo unspecified) | -8% | 2% | i
Cc1nn(-c2ccccc2)c2c1C(c1c(C)[nH]c(C#N)c1C)C(C#N)=C(N)O2 (stereo unspecified) | 0% | 1% | 11*
O=C(Nc1ccc(Br)c2cccnc12)c1ccc(Cn2cc(Cl)cn2)o1 | 0% | -1% | 9.2*
Cc1nc(N2CCc3ccccc3C2)[nH]c(=O)c1CCC(C)C | -1% | -3% | 5.3*
Cn1c(=O)[nH]c(=O)c2c1nc(N1CCCCC1)n2CC(O)CN1CCCCC1 (stereo unspecified) | 0% | -1% | >77
CCCC(=O)c1cc(O)c(O)cc1O | -6% | -1% | .
COc1ccc(C2CC(C(F)(F)F)n3nc(C(=O)O)c(Cl)c3N2)cc1OC (stereo unspecified) | 0% | 0% | .
CCOC(=O)c1cnc(-n2nc(C)cc2C)nc1Nc1ccc(N(C)C)cc1 | -1% | -1% | >77
COc1ccccc1NS(=O)(=O)c1ccc(Br)s1 | -1% | -2% | >77
Cc1ccc(-n2nc(C)c(C3C(C#N)=C(N)OC4=C3C(=O)CC(C)(C)C4)c2Cl)cc1 (stereo unspecified) | 2% | 0% | 4.8*
Cc1nnc(NC(=O)c2sc3ccccc3c2Cl)s1 | -4% | 1% | 15*
Cc1ccc(-n2c(SCC(=O)NCC3CCCO3)nc3n[nH]c(C)c3c2=N)cc1Cl (stereo unspecified) | 0% | 1% | 14*
O=C1OC(Nc2nc3ccccc3s2)c2ccccc21 (stereo unspecified) | 0% | -2% | 15*
COCC(=O)N1CCC[C@@]2(CCN(C(=O)Nc3ccccc3)C2)C1 | 0% | -3% | .
COc1ccc(-n2c(=O)c(C)nc3cnc(Nc4cccc(OC)c4)nc32)cc1 | -10% | -5% | .
CCOC(=O)c1cnc(-n2cc(C)cn2)nc1Nc1ccccc1OC | 0% | -1% | 12*
COc1ccc(CC(=O)Nc2cccc(-c3nnc(-c4ccccc4)o3)c2)cc1OC | -5% | -2% | ?
COc1cccc(Cn2c(=O)cnc3cnc(OC)nc32)c1 | -2% | -1% | .
COc1ccc(-c2cn3cc(Cl)ccc3n2)cc1OC | -2% | -2% | 2.8*
Cc1ccc(NCN2C(=O)C3C4C=CC(C4)C3C2=O)cc1 (stereo unspecified) | 1% | 0% | .
COCc1nnc(NC(=O)c2cccs2)s1 | 0% | 1% | ?
O=C(NCCO)c1nc(NCCO)c2ccccc2n1 | 1% | 0% | >77
CC(C)Cn1c(=O)c2c(nc3n2CCCN3CCc2ccccc2)n(C)c1=O | -2% | 3% | >15
Cn1c(=O)[nH]c(=O)c2c1nc(N1CCCCCC1)n2CCN1CCCCCC1 | 1% | 2% | 11*
SMILES | Caspase-7 inhib | Caspase-1 inhib | GBA mod
CCOC(=O)C1[C@H]2C(=O)N(C(C)c3ccc(OC)cc3)C[C@]23C=C[C@H]1O3 (stereo partly specified) | -4% | -5% | >77
O=C(Nc1nnc(C(F)(F)F)s1)c1cccnc1 | -1% | 0% | .
Cc1cccc(N(C)S(=O)(=O)c2ccc3[nH]c(=O)c(=O)[nH]c3c2)c1 | 0% | -1% | 11*
Cc1cc(C)nc(N2CCC(C(=O)Nc3nnc(C)s3)CC2)n1 | -1% | -1% | 3*
N#Cc1c(NC(=O)CSc2nnc(-c3ccccc3O)n2-c2ccccc2)sc2c1CCCC2 | -1% | 0% | 10*
Cc1nn(CC(=O)Nc2ccccc2)c(=O)c2ccccc12 | 1% | 1% | >77
Cc1ccc(-n2c(C)cc(C3N=C(N)Nc4nc5ccccc5n43)c2C)c(C)c1 (stereo unspecified) | -3% | -4% | ?
COc1ccccc1N1CCN(CC(=O)Nc2ccc(C)c(F)c2)CC1 | 0% | 0% | >77
Cc1ccccc1-c1nc(-n2ccnc2)c2ccccc2n1 | 2% | 0% | .
COC(=O)C1OC(=O)C2O[C@@]23[C@]2(C)C(OC(C)=O)CC4C(C)(C)C(=O)CC[C@]4(C)C2CC[C@@]13C (stereo partly specified) | -4% | 3% | .
CC(=O)Nc1ccc(N2CCN(C(C)=O)CC2)cc1 | -1% | 4% | >77
O=C1[C@@H]2[C@@H]3C=C[C@H]([C@@H]2C(=O)N1CN1CCSCC1)[C@@H]1[C@@H]2C(=O)N(CN4CCSCC4)C(=O)[C@@H]2[C@H]31 | -1%[11.5 µM] | -1%[11.5 µM] | .
COc1nc(-c2ccccc2)cc(-c2ccc(OC)c(OC)c2)n1 | -2% | -1% | .
CCOc1ccc(N2CCCn3c2nc2c3c(=O)n(CCc3ccccc3)c(=O)n2C)cc1 | -3% | -3% | >77
O=C1O/C(=C\Br)CC[C@@H]1c1cccc2ccccc12 | 0% | 3% | .
Oc1ccc(Nc2nc(N3CCCC3)c3ccccc3n2)cc1 | 4% | -1% | 8.8*
O=C1OC(Nc2nccs2)c2ccccc21 (stereo unspecified) | 1% | 0% | >77
COc1ccccc1OCc1ccc(C(=O)NC(C)(C)C)o1 | 1% | -2% | >77
Cc1ccccc1-c1nccc(Nc2ccc(F)cc2)n1 | -1% | -1% | .
N#Cc1c(N)sc(=S)c2c1CCN(Cc1ccccc1)C2 | 13µM* | . | .
Cc1nc2c3cnn(-c4ccc(C)c(C)c4)c3ncn2n1 | 0% | -1% | >77
O=C(Nc1nnc(C2CCCCC2)s1)c1cccs1 | 1% | -2% | >77
CCCCCCCCCCCCCCC(C(=O)O)C(O)(CC(=O)OC)C(=O)O (stereo unspecified) | -1% | -4% | .
CC1CC=C2C(C#N)=C(N)C(C#N)(C#N)C(c3cccs3)C2C1 (stereo unspecified) | ? | . | 11*
O=C1C(Cl)=C(NCCN2CCOCC2)C(=O)c2ncccc21 | -15% | 6.3µM* | .
SMILES | Caspase-7 inhib | Caspase-1 inhib | GBA mod
O=c1cnc2cnc(OCc3ccccc3)nc2n1CCc1ccccc1 | -3% | -7% | .
O=C(NC1CCCCC1)C1CCN(S(=O)(=O)N2CCCCCC2)CC1 | -1% | -2% | >77
Nc1nc2c(c(=O)[nH]1)N[C@H](CCNc1ccc(C(=O)O)cc1)CN2 | -2%[11.5 µM] | -1%[11.5 µM] | .
CCCCN(CC)S(=O)(=O)c1cccc2cccnc12 | 0% | -2% | .
Cc1nc(N2CCOCC2)[nH]c(=O)c1CCC(C)C | 0% | 1% | >77
CCCCOc1ccc(OCCCC)c2c1NC1(N2)C(=O)N(C(C)=O)c2ccccc21 | 0% | -1% | 6.1*
O=C(O)c1ccccc1NS(=O)(=O)c1ccccc1F | -1% | -2% | .
Cn1c(=O)n(CCc2ccccc2)c(=O)c2c1nc1n2CCCN1CCc1ccccc1 | -6% | -5% | 9*
O=C(NC1CCCCCCC1)C1CCN(S(=O)(=O)N2CCC3(CC2)OCCO3)CC1 | 1% | 4% | 11*
Cc1cc(C)cc(O)c1 | -1% | -2% | .
COc1ccc(NC(=O)N2CCCC3(CCN(C(=O)c4csnn4)CC3)C2)cc1 | -1% | -2% | .
Cc1ccc(C)c(N(C(=O)Cn2nnc(-c3cccs3)n2)C(C(=O)NC2CC2)c2ccc(C)o2)c1 (stereo unspecified) | 0% | -3% | 12*
CCN1CCc2c(sc(N)c2C#N)C1 | ? | . | >77
COc1ccc(N2CCN(Cc3nc(N)nc(Nc4ccccc4OC)n3)CC2)cc1 | 0% | -1% | 3.9*
CC1CN(S(=O)(=O)c2ccccc2)CC(C)O1 (stereo unspecified) | 2% | -3% | >77

Screens (PubChem BioAssay)
